Consider 20 molecules from PubChem BioAssay.

Values without a mark were called inactive. For some of these results: Potency and affinity values are given separately. Calls of active or inactive are those of the source. Unless noted, the rule behind the calls is not given here.

The inhibition is the change of the read-out against control, counted positive when it falls.

A short description of assay [1]: antimalarial activity against Dd2 strain (AID 2302;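 active = growth inhibition above 50% at the single 2 µM test dose, taken to imply half-maximal potency below 2 µM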;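 note: 0% = DMSO untreated growth and 100% = chloroquine plus artemisinin killed control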). The following applies: P. falciparum Dd2 in RBCs, LDH growth readout, 72 h; at 2 µM; hits give high values.
A short description of assay [2]: human hepatoma cell viability loss – ATP luminescence, cytotoxicity control for P. falciparum antimalarial project, primary screen (AID 2303;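 active = inhibition above 50%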;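 note: 0% = DMSO wells and 100% = digitonin-killed cells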). The following applies: HepG2 viability, 24-48 h, at 10 µM, hits give high values.
The target in assay [3] is L-lactate dehydrogenase (Plasmodium falciparum (isolate CDC / Honduras)) (UniProt Q27743). As to the kind of experiment: PfLDH activity inhibition – cell lysate, 3D7 strain, counter-screen for P. falciparum growth inhibition project (AID 2304).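 Note: 0% = vehicle and 100% = reference inhibitor.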 The following applies: P. falciparum 3D7 crude extract, LDH APAD/NBT absorbance; at 2 µM; hits give high values.
Assay [4] in a line: inhibition of 3D7 malaria parasite growth – strain 3D7 (AID 2306).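 Note: 0% = DMSO wells and 100% = chloroquine plus artemisinin control wells.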 The following applies: P. falciparum 3D7 erythrocytic growth, LDH absorbance, 72 h; at 2 µM; hits give high values.
The target in assay [5] is Calcium-dependent protein kinase 1 (Plasmodium falciparum (isolate 3D7)) (UniProt P62344). Description: PfCDPK1 kinase inhibitors, biochemical, TCAMS library (AID 1159585; cut-off not given, nearly all actives have IC50 up to about 0.98 µM;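 note: inhibitors leave more ATP so luminescence rises with inhibition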). To be noted: recombinant PfCDPK1, Kinase-Glo ATP depletion luminescence. Background: Kinase-Glo measures the ATP left after a reaction by luminescence.
Assay [6] concerns the target Plasmodium falciparum protein kinase 6 (PK6, PF3D7_1337100) (UniProt Q8IDW1). Description: PfPK6 kinase inhibitors, biochemical, TCAMS library (AID 1159586). To be noted: recombinant PfPK6, Kinase-Glo ATP depletion luminescence.
Assay [7] addresses Protein kinase 7 (PK7), Plasmodium falciparum 3D7 (PF3D7_0213400) (UniProt Q7YTF7). Description: inhibition of Plasmodium PK7 catalytic activity – biochemical, TCAMS antimalarial set, Kinase-Glo luminescence (AID 1159587). The following applies: recombinant PfPK7, Kinase-Glo ATP depletion luminescence.
The target of assay [8] is Calcium-dependent protein kinase 4 (Plasmodium falciparum (isolate 3D7)) (UniProt Q8IBS5). As to the kind of experiment: PfCDPK4 kinase inhibitors, biochemical, TCAMS library (AID 1159588; cut-off not given, nearly all actives have IC50 up to about 0.91 µM). To be noted: recombinant PfCDPK4, Kinase-Glo ATP depletion luminescence.
Calcium-dependent protein kinase 4 (Plasmodium falciparum (isolate 3D7)), sequence (Q8IBS5 whole entry, looked up): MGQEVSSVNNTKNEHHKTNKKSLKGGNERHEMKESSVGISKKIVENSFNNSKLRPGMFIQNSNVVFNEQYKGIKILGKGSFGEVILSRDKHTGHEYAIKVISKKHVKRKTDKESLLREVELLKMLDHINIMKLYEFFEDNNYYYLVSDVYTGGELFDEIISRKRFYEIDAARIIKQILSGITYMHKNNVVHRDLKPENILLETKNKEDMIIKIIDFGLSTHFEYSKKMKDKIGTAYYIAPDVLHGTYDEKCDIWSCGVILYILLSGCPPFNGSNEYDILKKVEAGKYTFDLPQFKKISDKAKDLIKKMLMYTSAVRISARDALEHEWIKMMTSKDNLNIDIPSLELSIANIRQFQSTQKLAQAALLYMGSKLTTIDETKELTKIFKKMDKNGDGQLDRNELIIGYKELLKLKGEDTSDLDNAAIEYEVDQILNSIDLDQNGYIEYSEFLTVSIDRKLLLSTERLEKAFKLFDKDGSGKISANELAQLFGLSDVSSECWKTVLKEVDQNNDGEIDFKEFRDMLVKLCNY

Plasmodium falciparum protein kinase 6 (PK6, PF3D7_1337100), sequence (Q8IDW1 1-305): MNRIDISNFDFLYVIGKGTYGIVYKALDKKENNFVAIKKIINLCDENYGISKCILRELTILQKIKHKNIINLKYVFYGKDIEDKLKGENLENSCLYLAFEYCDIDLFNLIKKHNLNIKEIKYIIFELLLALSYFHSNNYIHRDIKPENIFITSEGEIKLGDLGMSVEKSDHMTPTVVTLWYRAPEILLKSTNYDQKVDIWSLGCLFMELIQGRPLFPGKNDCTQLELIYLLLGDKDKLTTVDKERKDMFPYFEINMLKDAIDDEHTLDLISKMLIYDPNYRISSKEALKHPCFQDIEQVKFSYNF
Calcium-dependent protein kinase 1 (Plasmodium falciparum (isolate 3D7)), sequence (P62344 whole entry, looked up): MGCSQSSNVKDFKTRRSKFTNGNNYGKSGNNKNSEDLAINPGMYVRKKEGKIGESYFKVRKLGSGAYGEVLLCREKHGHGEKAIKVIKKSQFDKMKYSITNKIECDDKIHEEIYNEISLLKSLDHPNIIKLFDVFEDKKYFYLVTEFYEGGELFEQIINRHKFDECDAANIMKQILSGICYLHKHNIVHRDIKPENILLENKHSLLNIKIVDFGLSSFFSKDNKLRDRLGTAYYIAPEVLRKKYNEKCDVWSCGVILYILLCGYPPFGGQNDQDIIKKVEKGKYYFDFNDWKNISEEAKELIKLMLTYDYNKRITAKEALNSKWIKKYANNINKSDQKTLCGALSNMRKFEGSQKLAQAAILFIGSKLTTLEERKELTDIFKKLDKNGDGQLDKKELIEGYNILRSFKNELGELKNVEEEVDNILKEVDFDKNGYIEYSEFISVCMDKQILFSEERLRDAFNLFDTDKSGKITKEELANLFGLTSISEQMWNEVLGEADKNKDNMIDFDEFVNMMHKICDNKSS
L-lactate dehydrogenase (Plasmodium falciparum (isolate CDC / Honduras)), sequence (Q27743 whole entry, looked up): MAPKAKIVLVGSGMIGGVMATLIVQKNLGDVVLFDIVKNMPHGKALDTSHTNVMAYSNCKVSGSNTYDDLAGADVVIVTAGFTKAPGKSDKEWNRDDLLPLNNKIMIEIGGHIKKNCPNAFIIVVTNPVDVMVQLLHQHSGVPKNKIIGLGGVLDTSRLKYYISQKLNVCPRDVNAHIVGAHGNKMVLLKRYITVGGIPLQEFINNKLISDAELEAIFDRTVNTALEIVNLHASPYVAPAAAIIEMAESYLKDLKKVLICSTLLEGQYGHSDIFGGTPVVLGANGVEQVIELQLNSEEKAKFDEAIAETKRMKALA
Protein kinase 7 (PK7), Plasmodium falciparum 3D7 (PF3D7_0213400), sequence (Q7YTF7 1-343): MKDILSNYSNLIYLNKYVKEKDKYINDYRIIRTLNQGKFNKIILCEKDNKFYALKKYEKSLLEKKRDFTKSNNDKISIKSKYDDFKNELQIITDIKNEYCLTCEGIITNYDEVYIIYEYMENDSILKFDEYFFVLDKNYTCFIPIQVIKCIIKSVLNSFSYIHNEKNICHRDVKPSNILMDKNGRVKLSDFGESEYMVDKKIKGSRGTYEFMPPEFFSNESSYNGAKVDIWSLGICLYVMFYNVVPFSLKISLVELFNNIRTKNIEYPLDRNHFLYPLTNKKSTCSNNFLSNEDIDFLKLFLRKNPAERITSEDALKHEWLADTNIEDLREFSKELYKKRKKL

For the molecule `Cc1ccccc1C1CCN(C2CCC(NC(=O)/C=C/c3ccc(F)c(F)c3)CC2)CC1` (stereo not given), the growth inhibition was 7% in assay [1] and 93% (active) in assay [4]. Further, the inhibition in assay [2] was 34%; in assay [3], -1%. The result in assay [5], in assay [6], in assay [7] and in assay [8] was inactive.

Consider `CC(C)NCc1ccc(-c2ccc(-c3nc4ccc(C(F)(F)F)cc4[nH]3)s2)cc1`, for which the growth inhibition was 94% (active) in assay [1] and 101% (active) in assay [4]. Also, the inhibition was 30% in assay [2] and 1% in assay [3]. Moreover, the outcome in assay [5], in assay [6], in assay [7] and in assay [8] was inactive.

Consider `O=C(c1cccc(-c2ccc(-c3nc4ccc(C(F)(F)F)cc4[nH]3)cc2)c1)N1CCCCC1CN1CCC(O)C1` (stereo not given), for which the growth inhibition was 101% (active) in assay [1] and 92% (active) in assay [4]. The inhibition is 19% in assay [2] and 4% in assay [3]. The result in assay [5], in assay [6], in assay [7] and in assay [8] was inactive.

On to `CCOc1ccc(NC(=O)c2ccc(NCCCN3CC(C)CC(C)C3)c([N+](=O)[O-])c2)cc1` (stereo not given), for which the growth inhibition is 60% (active) in assay [1] and 101% (active) in assay [4]. Further, the inhibition in assay [2] was 3%; in assay [3] it was -4%. Further, the outcome in assay [5], in assay [6], in assay [7] and in assay [8] was inactive.

For the molecule `Cc1cc(NN=Cc2ccc(F)cc2)c2cccc(C)c2n1`, the figures for the growth inhibition in assay [1] and in assay [4] were 99% (active) and 100% (active), respectively. Further, the inhibition in assay [2] is 7%; in assay [3], -6%. Further, the result in assay [5], in assay [6], in assay [7] and in assay [8] was inactive.

Regarding `COC(=O)c1cc(/C(C)=N/Nc2nc3ccccc3[nH]2)ccc1O`, the growth inhibition was 75% (active) in assay [1] and 101% (active) in assay [4]. Moreover, the inhibition was 9% in assay [2] and -1% in assay [3]. The result in assay [5], in assay [6], in assay [7] and in assay [8] was inactive.

With `CN(C)CC(=O)Nc1cccc(Nc2nccc(NCC(O)c3ccccc3)n2)c1` (stereo not given), the growth inhibition in assay [1] is 3%; in assay [4] it was 102% (active). Besides, the inhibition in assay [2] was 30%; in assay [3], -5%. Moreover, the outcome in assay [5], in assay [6], in assay [7] and in assay [8] was inactive.

Turning to `Cc1ccc(NC(=O)N2CCC(n3c(-c4ccccc4)nc4cccnc43)CC2)cc1F`, the growth inhibition in assay [1] is 85% (active); in assay [4], 96% (active). Besides, the values for the inhibition in assay [2] and in assay [3] were 23% and 2%, respectively. For the same molecule, the result in assay [5], in assay [6], in assay [7] and in assay [8] was inactive.

As for `CN(c1ccc(C(=O)N[C@@H](CCC(=O)O)C(=O)O)cc1)S(=O)(=O)c1ccc2nc(N)[nH]c(=O)c2c1`, the growth inhibition in assay [1] is 3%; in assay [4] it was 97% (active). Also, the inhibition is 16% in assay [2] and 2% in assay [3]. The result in assay [5], in assay [6], in assay [7] and in assay [8] was inactive.

Take `O=C(NCCCCN1CCC(c2ccc3ccccc3c2O)CC1)c1ccc(NC(=O)c2ccc(Cl)cc2)cc1`: the growth inhibition in assay [1] was 89% (active); in assay [4], 101% (active). The figures for the inhibition in assay [2] and in assay [3] were 34% and 3%, respectively. Moreover, the outcome in assay [5], in assay [6], in assay [7] and in assay [8] was inactive.

Take `O=C(NCCCN1CCC(N2CCCCC2)CC1)c1ccc2nc(N3CCCCC3)sc2c1`: the figures for the growth inhibition in assay [1] and in assay [4] were 20% and 89% (active), respectively. Further, the inhibition in assay [2] is 11%; in assay [3], -1%. The result in assay [5], in assay [6], in assay [7] and in assay [8] was inactive.

For the molecule `O=C(c1ccc(-c2cccc(-c3nc4ccc(C(F)(F)F)cc4[nH]3)c2)cc1)N1CCCCC1CN1CCC(O)C1` (stereo not given), the growth inhibition in assay [1] was 98% (active); in assay [4], 100% (active). Besides, the inhibition is 29% in assay [2] and -11% in assay [3]. The outcome in assay [5], in assay [6], in assay [7] and in assay [8] was inactive.

In the case of `O=C(Nc1ccc(C(=O)N2CCN(CCN3CCN(c4cccc(C(F)(F)F)c4)CC3)CC2)cc1)c1cc(Cl)cc(Cl)c1`, the results for the growth inhibition in assay [1] and in assay [4] were 19% and 100% (active), respectively. Further, the inhibition in assay [2] was 23%; in assay [3], 3%. For the same molecule, the outcome in assay [5], in assay [6], in assay [7] and in assay [8] was inactive.

Consider `CC1(C)N=C(N)N=C(N)N1OCCCCOc1ccc(Cl)cc1C1CCCCC1`, for which the growth inhibition in assay [1] is 97% (active); in assay [4] it was 93% (active). Further, the inhibition in assay [2] was 56% (active); in assay [3] it was 2%. Moreover, the result in assay [5], in assay [6], in assay [7] and in assay [8] was inactive.

`Oc1ccc(CCNc2nc(NCc3ccccc3-c3ccccc3)nc(N3CCCNCC3)n2)cc1`: the growth inhibition in assay [1] is 20%; in assay [4], 95% (active). Moreover, the inhibition in assay [2] was 26%; in assay [3], -5%. The result in assay [5], in assay [6], in assay [7] and in assay [8] was inactive.

Turning to `COc1ccc(Cl)cc1N1CCN(CCCNC(=O)c2ccc(-c3nc4cc(Cl)c(C)cc4[nH]3)s2)CC1`, the growth inhibition in assay [1] was 97% (active); in assay [4], 102% (active). Also, the results for the inhibition in assay [2] and in assay [3] were -1% and 1%, respectively. The outcome in assay [5], in assay [6], in assay [7] and in assay [8] was inactive.

In the case of `Nc1nc2ncn(COC(COCc3ccccc3)COCc3ccccc3)c2c(=O)[nH]1` (tested in a mixture with another compound), the values for the growth inhibition in assay [1] and in assay [4] were 57% (active) and 86% (active), respectively. The inhibition in assay [2] is 18%; in assay [3], -7%. Besides, the outcome in assay [5], in assay [6], in assay [7] and in assay [8] was inactive.

Consider `Cc1csc(-c2nonc2NC(=O)COc2ccccc2C(C)C)n1`, for which the growth inhibition in assay [1] is 85% (active); in assay [4] it was 90% (active). Moreover, the inhibition in assay [2] is 14%; in assay [3] it was -1%. In addition, the outcome in assay [5], in assay [6], in assay [7] and in assay [8] was inactive.

Consider `NC(=O)c1cccc(C(=O)Nc2cccc(-c3cccc(-c4nc5ccc(F)cc5[nH]4)c3)c2)c1`, for which the figures for the growth inhibition in assay [1] and in assay [4] were 73% (active) and 100% (active), respectively. Moreover, the inhibition is 47% in assay [2] and 1% in assay [3]. Moreover, the result in assay [5], in assay [6], in assay [7] and in assay [8] was inactive.

Take `COc1ccc(CCNC(=O)c2ccccc2O)cc1-c1ccc(C(C)(C)C)cc1`: the growth inhibition was 96% (active) in assay [1] and 95% (active) in assay [4]. Also, the figures for the inhibition in assay [2] and in assay [3] were 25% and 0%, respectively. The outcome in assay [5], in assay [6], in assay [7] and in assay [8] was inactive.
